Assay results: PubChem BioAssay AID2284087 (EPA ToxCast)
Activity calls are given as the source filed them. The calls were made as follows: active = hit-call score of the fitted dose curve at least 0.9, where 1 is the maximum; inactive = score below 0.9.

Target: human Flt-1 (VEGFR1) (FLT1) Receptor Tyrosine Kinase, FLT1 (gene 2321) (UniProt P17948)
Test: ERF_FR_ENZ_hFLT1: Eurofins (ERF) Enzymatic Radiometric [Km ATP] KinaseProfiler LeadHunter Assay for human Flt-1 (VEGFR1) (FLT1) Receptor Tyrosine Kinase
Procedure: ERF_FR_ENZ_hFLT1 is a biochemical, single-readout assay that uses extracted gene-proteins in a cell-free assay. Measurements were taken 0.25 hour after chemical dosing in a 96-well plate. See Flt-1 (VEGFR1) Human RTK Kinase Enzymatic LANCE Assay [Km ATP], Cerep.ERF_FR_ENZ_hFLT1 is an assay component calculated from the ERF_FR_ENZ_hFLT1 assay. It is designed to measure enzyme activity using a type of enzyme reporter as detected by fluorescence intensity with LANCE technology.Data from the assay component ERF_FR_ENZ_hFLT1 was analyzed at the assay endpoint, ERF_FR_ENZ_hFLT1, in the positive analysis fitting direction relative to DMSO as the negative control and baseline of activity. Using a type of enzyme reporter, loss-of-signal activity can be used to understand changes in enzymatic activity as they relate to gene FLT1. To generalize the intended target to other relatable targets, this assay endpoint is annotated to the kinase intended target family, where the subfamily is receptor tyrosine kinase.
Flt1 (h) is incubated with 8 mM MOPS pH 7.0, 0.2 mM EDTA, 250 uM […], 10 mM MgAcetate and [g- 33P]-ATP (specific activity and concentration as required). The reaction is initiated by the addition of the Mg/ATP mix. After incubation for 40 minutes at room temperature, the reaction is stopped by the addition of phosphoric acid to a concentration of 0.5%. […]

Chain of human Flt-1 (VEGFR1) (FLT1) Receptor Tyrosine Kinase, FLT1 (gene 2321) (P17948 whole entry, looked up): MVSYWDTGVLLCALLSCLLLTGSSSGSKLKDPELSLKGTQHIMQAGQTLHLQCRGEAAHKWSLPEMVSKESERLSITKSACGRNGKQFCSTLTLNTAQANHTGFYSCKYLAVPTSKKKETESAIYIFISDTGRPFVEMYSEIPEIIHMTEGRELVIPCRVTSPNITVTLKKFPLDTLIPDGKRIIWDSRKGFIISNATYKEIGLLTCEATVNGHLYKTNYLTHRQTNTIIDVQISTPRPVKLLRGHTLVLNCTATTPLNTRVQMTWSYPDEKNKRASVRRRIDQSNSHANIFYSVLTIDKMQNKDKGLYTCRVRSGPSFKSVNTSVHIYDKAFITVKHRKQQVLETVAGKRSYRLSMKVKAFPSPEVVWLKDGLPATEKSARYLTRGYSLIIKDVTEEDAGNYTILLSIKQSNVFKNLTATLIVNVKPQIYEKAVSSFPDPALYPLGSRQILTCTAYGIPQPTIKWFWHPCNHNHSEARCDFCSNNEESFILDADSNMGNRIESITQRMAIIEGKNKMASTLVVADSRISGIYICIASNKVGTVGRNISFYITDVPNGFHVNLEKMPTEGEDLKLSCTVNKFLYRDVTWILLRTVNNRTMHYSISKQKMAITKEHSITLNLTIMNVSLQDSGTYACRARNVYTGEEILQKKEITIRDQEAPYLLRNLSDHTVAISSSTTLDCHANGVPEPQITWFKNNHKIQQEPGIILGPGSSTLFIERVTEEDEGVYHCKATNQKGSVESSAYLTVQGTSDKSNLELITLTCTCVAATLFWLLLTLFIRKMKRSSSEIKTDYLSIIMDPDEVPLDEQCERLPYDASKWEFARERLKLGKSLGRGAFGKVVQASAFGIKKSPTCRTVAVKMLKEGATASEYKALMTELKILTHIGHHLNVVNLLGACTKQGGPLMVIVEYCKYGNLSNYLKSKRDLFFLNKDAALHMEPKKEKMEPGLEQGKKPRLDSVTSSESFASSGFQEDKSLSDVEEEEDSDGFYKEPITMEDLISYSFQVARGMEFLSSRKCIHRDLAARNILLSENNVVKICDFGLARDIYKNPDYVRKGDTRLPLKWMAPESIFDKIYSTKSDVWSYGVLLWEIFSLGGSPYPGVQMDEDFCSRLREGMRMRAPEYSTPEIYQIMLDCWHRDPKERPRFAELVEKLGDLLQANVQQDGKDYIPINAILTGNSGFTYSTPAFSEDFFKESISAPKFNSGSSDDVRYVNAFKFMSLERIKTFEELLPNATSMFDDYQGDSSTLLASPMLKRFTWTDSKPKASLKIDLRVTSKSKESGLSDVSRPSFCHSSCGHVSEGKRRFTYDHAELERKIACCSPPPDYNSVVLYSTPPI

Compound	outcome
O=C(/C=C/c1ccc(O)cc1)CC(=O)/C=C/c1ccc(O)cc1	inactive
